Laboratory results published in PubChem BioAssay (NCI).
The panel holds about 79,000 compounds, 15% with a hit somewhere; the sample as a whole holds those more often. A number with no mark means an inactive call. The source made the active and inactive calls. Rule as the data show it: active = growth inhibition above about 70%; inactive = the rest.

Experiments:
[1] = NCI Yeast Anticancer Drug Screen. Data for the rad50 strain (AID 155);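 also: 0% = growth of vehicle-only cultures of the same strain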; details: S. cerevisiae rad50 strain growth inhibition, hits give high values
Summary of the method: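 Inhibition values express reduced yeast growth in compound-treated cultures relative to vehicle-treated controls.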

[2] = NCI Yeast Anticancer Drug Screen. Data for the sgs1 mgt1 strain (AID 161);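 also: 0% = growth of cultures given vehicle only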; details: S. cerevisiae sgs1 mgt1 strain, hits give high values
Summary of the method: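 Yeast cells carrying a defined DNA-repair defect were exposed to test compounds. Growth inhibition was measured relative to vehicle-treated controls.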

[3] = NCI Yeast Anticancer Drug Screen. Data for the cln2 rad14 strain (AID 165);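 also: 0% = growth equal to vehicle treated cultures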; details: S. cerevisiae cln2 rad14 strain, hits give high values
Summary of the method: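 Growth inhibition, relative to vehicle-treated controls, is the read-out. The test organism is a yeast strain with defined genetic alterations, cln2 rad14.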

[4] = NCI Yeast Anticancer Drug Screen. Data for the bub3 strain (AID 167); details: S. cerevisiae bub3 mutant strain, hits give high values
Summary of the method: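 Steps: expose the mutant yeast strain to compound; grow alongside vehicle-treated cultures; measure growth; express inhibition against the vehicle cultures.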

[5] = NCI Yeast Anticancer Drug Screen. Data for the mlh1 rad18 strain (AID 175); details: S. cerevisiae mlh1 rad18 strain growth inhibition, hits give high values
Summary of the method: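 Cells of a genetically altered yeast strain, deficient in DNA damage repair, were treated with compound. Their growth was then compared with that of vehicle-treated cultures to give inhibition.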

[6] = NCI Yeast Anticancer Drug Screen. Data for the mec2-1 strain (AID 157); details: S. cerevisiae mec2-1 strain, hits give high values
Summary of the method: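 Growth inhibition is read against vehicle-treated controls after compound exposure of the mec2-1 yeast strain, which is defective in DNA damage repair or cell cycle control.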

[7] = at 5.0 µM (retest, dose inferred, filed as 0.5)
[8] = at 50.0 µM (retest, dose inferred, filed as 5.0)

Structure (SMILES): CCC[CH2][Sn]([Cl])([CH2]CCC)[S]/C(C#N)=N/N=C/c1ccc(N(C)C)cc1
- growth inhibition [1, 7]: 97% (active)
- growth inhibition [1, 8]: 98% (active)
- growth inhibition ([1]; at 50.0 µM): 98.2% (active)
- growth inhibition [2, 7]: 97% (active)
- growth inhibition [2, 8]: 98% (active)
- growth inhibition ([2]; at 50.0 µM): 98.8% (active)
- growth inhibition [3, 7]: 99% (active)
- growth inhibition [3, 8]: 98% (active)
- growth inhibition ([3]; at 50.0 µM): 97.9% (active)
- growth inhibition [4, 7]: 97% (active)
- growth inhibition [4, 8]: 98% (active)
- growth inhibition ([4]; at 50.0 µM): 98.8% (active)
- growth inhibition [5, 7]: 98% (active)
- growth inhibition [5, 8]: 97% (active)
- growth inhibition ([5]; at 50.0 µM): 98.7% (active)

Structure (SMILES): CC[N+](CC)(CC)Cc1ccc(C[N+](CC)(CC)CC)cc1
- growth inhibition [1, 7]: 8%
- growth inhibition [1, 8]: -4%
- growth inhibition ([1]; at 50.0 µM): 16.9%
- growth inhibition [6, 7]: 1%
- growth inhibition [6, 8]: -2%
- growth inhibition ([6]; at 50.0 µM): 54.2%
- growth inhibition [2, 7]: 6%
- growth inhibition [2, 8]: -15%
- growth inhibition ([2]; at 50.0 µM): -0.8%
- growth inhibition [4, 7]: 5%
- growth inhibition [4, 8]: -4%
- growth inhibition ([4]; at 50.0 µM): 95.5% (active)
- growth inhibition [5, 7]: 2%
- growth inhibition [5, 8]: -4%
- growth inhibition ([5]; at 50.0 µM): 17.4%

Structure (SMILES): N#CC1=C(N)OC(c2ccccc2)=C(C#N)C1c1ccccc1[N+](=O)[O-] (configuration not stated)
- growth inhibition [6, 7]: 9%
- growth inhibition [6, 8]: 8%
- growth inhibition ([6]; at 50.0 µM): 38.1%
- growth inhibition [2, 7]: 12%
- growth inhibition [2, 8]: -8%
- growth inhibition ([2]; at 50.0 µM): 22.7%
- growth inhibition [3, 7]: 11%
- growth inhibition [3, 8]: 5%
- growth inhibition ([3]; at 50.0 µM): 72.5% (active)
- growth inhibition [4, 7]: -1%
- growth inhibition [4, 8]: -4%
- growth inhibition ([4]; at 50.0 µM): 39.1%
- growth inhibition [5, 7]: 2%
- growth inhibition [5, 8]: 7%
- growth inhibition ([5]; at 50.0 µM): 23.3%

Structure (SMILES): O=C(O)c1cc(Br)ccc1OCc1ccc(Cl)cc1
- growth inhibition [1, 7]: -1%
- growth inhibition [1, 8]: 28%
- growth inhibition ([1]; at 50.0 µM): 43.9%
- growth inhibition [2, 7]: -7%
- growth inhibition [2, 8]: 5%
- growth inhibition ([2]; at 50.0 µM): 58%
- growth inhibition [3, 7]: -13%
- growth inhibition [3, 8]: 27%
- growth inhibition ([3]; at 50.0 µM): 79.4% (active)
- growth inhibition [4, 7]: -8%
- growth inhibition [4, 8]: 9%
- growth inhibition ([4]; at 50.0 µM): -2.25%
- growth inhibition [5, 7]: -8%
- growth inhibition [5, 8]: 12%
- growth inhibition ([5]; at 50.0 µM): 52.9%

Structure (SMILES): Cc1cccc(NC(=O)C(=O)C(C2OC(=O)c3ccccc32)[N+](=O)[O-])c1C (configuration not stated)
- growth inhibition [6, 7]: -24%
- growth inhibition [6, 8]: 82% (active)
- growth inhibition ([6]; at 50.0 µM): 86.8% (active)
- growth inhibition [2, 7]: 9%
- growth inhibition [2, 8]: 75% (active)
- growth inhibition ([2]; at 50.0 µM): 87.7% (active)
- growth inhibition [4, 7]: -13%
- growth inhibition [4, 8]: 92% (active)
- growth inhibition ([4]; at 50.0 µM): 88.3% (active)
- growth inhibition [5, 7]: -21%
- growth inhibition [5, 8]: 89% (active)
- growth inhibition ([5]; at 50.0 µM): 83.3% (active)

Structure (SMILES): CSc1nc(SC)c2cn(Cc3ccccc3)nc2n1
- growth inhibition [1, 7]: -2%
- growth inhibition [1, 8]: 94% (active)
- growth inhibition ([1]; at 50.0 µM): 55.5%
- growth inhibition [6, 7]: -3%
- growth inhibition [6, 8]: 95% (active)
- growth inhibition ([6]; at 50.0 µM): 52.1%
- growth inhibition [2, 7]: -5%
- growth inhibition [2, 8]: 97% (active)
- growth inhibition ([2]; at 50.0 µM): 80.7% (active)
- growth inhibition [4, 7]: 4%
- growth inhibition [4, 8]: 92% (active)
- growth inhibition ([4]; at 50.0 µM): 42.8%
- growth inhibition [5, 7]: -2%
- growth inhibition [5, 8]: 95% (active)
- growth inhibition ([5]; at 50.0 µM): 63.8%
